# Assay results: PMC7862700, “An all-to-all approach to the identification of sequence-specific readers for epigenetic DNA modifications on cytosine”
# Legend:
# Assay in all cases: DAPPL (digital affinity profiling via proximity ligation, sequencing); 10 mM Tris-HCl pH 7.5, 50 mM NaCl, 1 mM DTT, 4% glycerol, room temperature, 30 min; GST-TFs on glutathione beads, 16-mer random dsDNA library, 0.1% formaldehyde crosslink after washing; high values mean tight binding
# Details in all cases: protein: recombinant; tags: N-terminal GST; dsDNA, one strand shown
# [1] = target: T1, GABPA (Homo sapiens, UniProt Q06546 1-454)
# T1 sequence: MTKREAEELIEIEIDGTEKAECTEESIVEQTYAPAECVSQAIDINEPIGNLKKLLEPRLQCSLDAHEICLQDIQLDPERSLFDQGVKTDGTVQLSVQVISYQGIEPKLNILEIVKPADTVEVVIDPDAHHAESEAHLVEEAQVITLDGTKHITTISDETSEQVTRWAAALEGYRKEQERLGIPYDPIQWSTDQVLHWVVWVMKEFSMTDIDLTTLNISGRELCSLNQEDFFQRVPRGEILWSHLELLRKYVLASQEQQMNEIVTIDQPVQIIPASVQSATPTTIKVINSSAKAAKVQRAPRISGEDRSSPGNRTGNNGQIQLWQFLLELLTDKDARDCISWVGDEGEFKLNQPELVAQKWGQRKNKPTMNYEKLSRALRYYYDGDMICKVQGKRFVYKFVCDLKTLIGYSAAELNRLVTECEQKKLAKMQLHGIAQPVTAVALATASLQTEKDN
# Procedure, shortened: (§1)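 Pools were built from human transcription factors expressed in yeast as GST fusions, captured on glutathione beads and DNA-barcoded, along with a tag-only sample. Incubation with 200 nmole of a 16-mer random double-stranded DNA library lasted 30 min at room temperature in Tris/NaCl/DTT/glycerol buffer, and was followed by washing, 0.1% formaldehyde crosslinking, proximity ligation, PCR amplification and Illumina NextSeq500 sequencing. Binding signal is the quotient of each hexamer's read frequency for a factor and its frequency for the tag-only sample.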
# [2] = target: T2, ERG (Homo sapiens, UniProt P11308 1-479)
# T2 sequence: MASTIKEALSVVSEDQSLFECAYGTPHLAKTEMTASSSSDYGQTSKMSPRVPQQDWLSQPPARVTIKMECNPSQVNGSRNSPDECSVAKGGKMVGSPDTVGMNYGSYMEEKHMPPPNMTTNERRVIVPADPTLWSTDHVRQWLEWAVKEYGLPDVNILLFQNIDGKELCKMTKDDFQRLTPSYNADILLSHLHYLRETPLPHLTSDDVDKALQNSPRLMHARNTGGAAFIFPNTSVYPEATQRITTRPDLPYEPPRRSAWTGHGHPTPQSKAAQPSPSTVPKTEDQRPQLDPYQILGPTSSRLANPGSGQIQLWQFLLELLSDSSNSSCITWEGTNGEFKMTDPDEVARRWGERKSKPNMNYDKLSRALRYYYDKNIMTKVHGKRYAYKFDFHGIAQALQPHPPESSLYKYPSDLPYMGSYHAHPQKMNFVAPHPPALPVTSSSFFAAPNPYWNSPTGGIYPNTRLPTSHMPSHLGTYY
# Procedure, shortened: as §1
# [3] = target: ELF1 (Homo sapiens, UniProt P32519 1-619)
# Procedure, shortened: as §1
# [4] = target: T3, EHF (Homo sapiens, UniProt Q9NZC4 1-300)
# T3 sequence: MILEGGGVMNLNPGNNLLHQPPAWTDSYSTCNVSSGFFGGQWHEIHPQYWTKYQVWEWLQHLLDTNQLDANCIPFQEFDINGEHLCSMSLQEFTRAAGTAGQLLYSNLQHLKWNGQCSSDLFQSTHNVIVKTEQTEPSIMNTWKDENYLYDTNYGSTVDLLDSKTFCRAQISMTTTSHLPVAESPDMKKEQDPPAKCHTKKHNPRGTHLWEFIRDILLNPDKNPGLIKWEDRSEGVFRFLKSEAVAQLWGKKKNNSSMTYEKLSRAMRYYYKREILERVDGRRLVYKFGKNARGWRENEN
# Procedure, shortened: as §1
# [5] = target: SPI1 (Homo sapiens, UniProt P17947 1-270)
# Procedure, shortened: as §1
# [6] = target: SPIB (Homo sapiens, UniProt Q01892 1-262)
# Procedure, shortened: as §1
# [7] = target: T4, FEV (Homo sapiens, UniProt Q99581 1-238)
# T4 sequence: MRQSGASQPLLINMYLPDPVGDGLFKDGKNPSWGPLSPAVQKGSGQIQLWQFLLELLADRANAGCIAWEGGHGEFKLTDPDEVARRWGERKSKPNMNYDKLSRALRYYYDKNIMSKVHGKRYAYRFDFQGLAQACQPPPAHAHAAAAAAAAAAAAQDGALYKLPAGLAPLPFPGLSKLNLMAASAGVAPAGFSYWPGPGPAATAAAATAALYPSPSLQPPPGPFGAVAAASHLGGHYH
# Procedure, shortened: as §1
# [8] = target: ETV5 (Homo sapiens, UniProt P41161 1-510)
# Procedure, shortened: as §1
# [9] = target: ELF4 (Homo sapiens, UniProt Q99607 1-663)
# Procedure, shortened: as §1
# [10] = target: T5, ELK4 (Homo sapiens, UniProt P28324-2 1-405)
# T5 sequence: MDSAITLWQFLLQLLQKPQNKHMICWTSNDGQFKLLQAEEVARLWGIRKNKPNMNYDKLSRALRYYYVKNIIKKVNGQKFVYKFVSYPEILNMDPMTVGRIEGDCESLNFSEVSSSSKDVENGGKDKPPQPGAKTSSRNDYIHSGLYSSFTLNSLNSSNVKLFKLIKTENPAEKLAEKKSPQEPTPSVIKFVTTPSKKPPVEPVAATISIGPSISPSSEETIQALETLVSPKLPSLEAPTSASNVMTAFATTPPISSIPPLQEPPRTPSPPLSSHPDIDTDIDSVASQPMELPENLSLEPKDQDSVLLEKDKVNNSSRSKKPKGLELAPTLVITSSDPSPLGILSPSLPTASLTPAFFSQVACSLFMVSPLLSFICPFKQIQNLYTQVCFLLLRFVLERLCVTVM
# Procedure, shortened: as §1
# [11] = target: T6, ELF3 (Homo sapiens, UniProt P78545 1-371)
# T6 sequence: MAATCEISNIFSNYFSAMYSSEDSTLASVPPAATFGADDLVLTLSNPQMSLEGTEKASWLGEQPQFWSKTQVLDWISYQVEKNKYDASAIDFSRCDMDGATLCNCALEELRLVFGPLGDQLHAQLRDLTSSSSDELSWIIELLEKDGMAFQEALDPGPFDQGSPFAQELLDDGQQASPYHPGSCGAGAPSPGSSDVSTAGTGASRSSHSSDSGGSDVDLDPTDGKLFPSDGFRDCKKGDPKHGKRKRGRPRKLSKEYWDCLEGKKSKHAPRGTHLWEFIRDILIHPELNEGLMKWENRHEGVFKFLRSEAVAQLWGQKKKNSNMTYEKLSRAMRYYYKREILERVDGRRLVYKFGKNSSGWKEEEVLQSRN
# Procedure, shortened: as §1
# [12] = target: ETV1 (Homo sapiens, UniProt P50549 1-477)
# Procedure, shortened: as §1
# [13] = target: T7, ERF (Homo sapiens, UniProt P50548 1-548)
# T7 sequence: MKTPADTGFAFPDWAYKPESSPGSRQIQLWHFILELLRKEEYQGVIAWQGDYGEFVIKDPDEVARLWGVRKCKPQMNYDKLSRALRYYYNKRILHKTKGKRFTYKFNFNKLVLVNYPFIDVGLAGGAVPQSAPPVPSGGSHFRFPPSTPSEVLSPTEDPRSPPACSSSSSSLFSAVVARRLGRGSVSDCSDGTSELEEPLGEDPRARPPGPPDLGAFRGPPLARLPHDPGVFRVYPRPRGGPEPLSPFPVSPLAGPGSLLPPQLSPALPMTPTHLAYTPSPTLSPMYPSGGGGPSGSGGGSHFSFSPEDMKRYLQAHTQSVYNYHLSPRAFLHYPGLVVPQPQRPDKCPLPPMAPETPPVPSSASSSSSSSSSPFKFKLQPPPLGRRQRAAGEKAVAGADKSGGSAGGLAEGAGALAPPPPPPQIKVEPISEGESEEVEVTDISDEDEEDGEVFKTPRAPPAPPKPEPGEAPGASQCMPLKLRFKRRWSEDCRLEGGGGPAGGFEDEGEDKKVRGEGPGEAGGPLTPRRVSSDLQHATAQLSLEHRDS
# Procedure, shortened: as §1
# [14] = target: T8, ETV3L (Homo sapiens, UniProt Q6ZN32 1-361)
# T8 sequence: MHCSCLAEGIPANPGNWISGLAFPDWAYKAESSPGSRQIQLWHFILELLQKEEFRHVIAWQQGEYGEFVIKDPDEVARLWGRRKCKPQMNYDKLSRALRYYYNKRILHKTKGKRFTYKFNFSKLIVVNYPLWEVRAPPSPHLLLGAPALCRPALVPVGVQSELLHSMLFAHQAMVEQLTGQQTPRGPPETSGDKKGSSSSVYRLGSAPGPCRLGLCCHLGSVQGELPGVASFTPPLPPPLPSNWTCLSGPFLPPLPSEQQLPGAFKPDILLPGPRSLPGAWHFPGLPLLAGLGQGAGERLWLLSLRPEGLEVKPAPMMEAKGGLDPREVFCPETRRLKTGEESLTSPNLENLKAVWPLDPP
# Procedure, shortened: as §1
# [15] = target: T9, SPDEF (Homo sapiens, UniProt O95238 1-335)
# T9 sequence: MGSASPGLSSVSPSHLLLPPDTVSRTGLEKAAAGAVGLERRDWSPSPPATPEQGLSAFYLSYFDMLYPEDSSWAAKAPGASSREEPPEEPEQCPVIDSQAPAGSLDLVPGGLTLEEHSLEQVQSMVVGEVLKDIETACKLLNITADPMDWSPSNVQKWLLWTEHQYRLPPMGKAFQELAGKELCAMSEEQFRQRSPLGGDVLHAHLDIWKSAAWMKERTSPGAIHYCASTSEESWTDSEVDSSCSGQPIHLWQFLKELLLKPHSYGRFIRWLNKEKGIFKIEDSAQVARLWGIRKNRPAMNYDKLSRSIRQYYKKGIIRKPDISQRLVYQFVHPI
# Procedure, shortened: as §1
# [16] = target: T10, ETV7 (Homo sapiens, UniProt Q9Y603 1-341)
# T10 sequence: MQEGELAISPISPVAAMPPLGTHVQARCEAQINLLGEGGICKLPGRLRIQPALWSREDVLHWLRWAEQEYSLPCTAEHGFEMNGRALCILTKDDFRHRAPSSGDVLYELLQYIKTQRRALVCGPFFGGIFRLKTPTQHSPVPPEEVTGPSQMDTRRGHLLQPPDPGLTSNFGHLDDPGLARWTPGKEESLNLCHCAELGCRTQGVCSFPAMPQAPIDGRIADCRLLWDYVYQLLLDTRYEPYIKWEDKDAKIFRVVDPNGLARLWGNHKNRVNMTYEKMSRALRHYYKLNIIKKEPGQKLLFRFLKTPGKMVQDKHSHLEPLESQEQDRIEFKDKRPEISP
# Procedure, shortened: as §1
# [17] = target: ETV6 (Homo sapiens, UniProt P41212 1-452)
# Procedure, shortened: as §1
# Chain of ELF4 (Q99607 whole entry): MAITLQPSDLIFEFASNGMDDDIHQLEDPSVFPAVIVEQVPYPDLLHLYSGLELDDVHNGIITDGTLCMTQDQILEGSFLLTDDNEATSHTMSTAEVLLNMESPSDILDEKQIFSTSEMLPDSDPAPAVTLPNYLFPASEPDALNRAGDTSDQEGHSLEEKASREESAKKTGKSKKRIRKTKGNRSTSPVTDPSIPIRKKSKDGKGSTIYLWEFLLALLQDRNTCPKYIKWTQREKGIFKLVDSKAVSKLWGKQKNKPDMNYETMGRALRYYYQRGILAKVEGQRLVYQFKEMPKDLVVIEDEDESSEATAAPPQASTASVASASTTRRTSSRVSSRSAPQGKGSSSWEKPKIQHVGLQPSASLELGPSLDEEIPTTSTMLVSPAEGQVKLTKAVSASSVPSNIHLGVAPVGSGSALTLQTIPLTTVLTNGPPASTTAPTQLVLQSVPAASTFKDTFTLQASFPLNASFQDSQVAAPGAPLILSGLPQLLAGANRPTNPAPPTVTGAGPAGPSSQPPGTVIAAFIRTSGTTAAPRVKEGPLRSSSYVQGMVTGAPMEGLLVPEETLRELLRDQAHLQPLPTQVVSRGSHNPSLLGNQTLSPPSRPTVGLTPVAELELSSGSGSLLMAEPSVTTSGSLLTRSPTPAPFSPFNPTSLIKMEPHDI
# Chain of ETV1 (P50549 whole entry): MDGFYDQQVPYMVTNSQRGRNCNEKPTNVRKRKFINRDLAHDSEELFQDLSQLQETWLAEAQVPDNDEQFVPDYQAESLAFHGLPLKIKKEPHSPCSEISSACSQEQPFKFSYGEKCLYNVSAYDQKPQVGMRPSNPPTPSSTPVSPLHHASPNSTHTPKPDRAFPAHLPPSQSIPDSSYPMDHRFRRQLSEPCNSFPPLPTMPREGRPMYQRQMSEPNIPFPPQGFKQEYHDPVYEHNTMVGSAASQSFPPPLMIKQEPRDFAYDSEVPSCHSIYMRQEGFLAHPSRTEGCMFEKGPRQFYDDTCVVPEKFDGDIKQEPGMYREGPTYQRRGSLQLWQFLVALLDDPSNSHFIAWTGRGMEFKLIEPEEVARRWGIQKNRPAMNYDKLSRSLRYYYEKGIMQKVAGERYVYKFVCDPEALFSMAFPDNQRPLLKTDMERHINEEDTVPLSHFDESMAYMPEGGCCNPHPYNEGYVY
# Chain of ETV6 (P41212 whole entry): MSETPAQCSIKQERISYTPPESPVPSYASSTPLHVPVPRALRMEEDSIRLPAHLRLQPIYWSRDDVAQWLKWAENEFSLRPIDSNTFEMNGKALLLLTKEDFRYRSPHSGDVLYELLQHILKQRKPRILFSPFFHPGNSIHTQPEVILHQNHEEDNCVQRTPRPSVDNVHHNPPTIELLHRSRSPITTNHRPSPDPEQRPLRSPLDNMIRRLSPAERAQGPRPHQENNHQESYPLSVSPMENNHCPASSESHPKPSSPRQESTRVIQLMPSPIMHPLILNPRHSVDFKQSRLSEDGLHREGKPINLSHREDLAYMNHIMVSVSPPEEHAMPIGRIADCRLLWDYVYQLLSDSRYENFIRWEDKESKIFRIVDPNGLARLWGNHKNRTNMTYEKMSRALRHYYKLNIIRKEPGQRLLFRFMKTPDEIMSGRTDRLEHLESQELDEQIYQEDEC
# Chain of ELF1 (P32519 whole entry): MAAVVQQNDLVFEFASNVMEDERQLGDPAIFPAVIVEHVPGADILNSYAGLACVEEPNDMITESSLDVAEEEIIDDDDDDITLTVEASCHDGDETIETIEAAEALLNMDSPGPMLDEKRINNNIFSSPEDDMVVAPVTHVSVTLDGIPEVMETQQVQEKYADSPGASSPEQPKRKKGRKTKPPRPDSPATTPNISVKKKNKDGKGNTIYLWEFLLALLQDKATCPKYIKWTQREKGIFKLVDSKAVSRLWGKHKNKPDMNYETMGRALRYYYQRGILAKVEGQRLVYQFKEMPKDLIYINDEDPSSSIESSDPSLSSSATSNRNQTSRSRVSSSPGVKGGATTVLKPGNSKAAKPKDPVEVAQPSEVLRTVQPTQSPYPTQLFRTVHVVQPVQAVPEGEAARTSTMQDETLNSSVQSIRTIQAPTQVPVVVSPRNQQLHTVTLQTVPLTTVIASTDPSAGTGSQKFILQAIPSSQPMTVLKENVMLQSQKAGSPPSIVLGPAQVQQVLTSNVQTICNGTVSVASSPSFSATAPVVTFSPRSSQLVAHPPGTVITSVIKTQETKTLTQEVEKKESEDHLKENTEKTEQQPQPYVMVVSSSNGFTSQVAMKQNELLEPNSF
# Chain of SPIB (Q01892 whole entry): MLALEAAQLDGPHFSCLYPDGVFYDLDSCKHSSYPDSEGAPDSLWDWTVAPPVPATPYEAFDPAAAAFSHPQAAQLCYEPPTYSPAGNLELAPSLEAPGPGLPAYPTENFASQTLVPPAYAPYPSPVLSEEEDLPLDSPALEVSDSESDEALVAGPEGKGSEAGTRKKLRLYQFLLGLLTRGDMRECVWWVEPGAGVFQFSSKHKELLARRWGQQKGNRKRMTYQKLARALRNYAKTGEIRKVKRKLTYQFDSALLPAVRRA
# Chain of ETV5 (P41161 whole entry): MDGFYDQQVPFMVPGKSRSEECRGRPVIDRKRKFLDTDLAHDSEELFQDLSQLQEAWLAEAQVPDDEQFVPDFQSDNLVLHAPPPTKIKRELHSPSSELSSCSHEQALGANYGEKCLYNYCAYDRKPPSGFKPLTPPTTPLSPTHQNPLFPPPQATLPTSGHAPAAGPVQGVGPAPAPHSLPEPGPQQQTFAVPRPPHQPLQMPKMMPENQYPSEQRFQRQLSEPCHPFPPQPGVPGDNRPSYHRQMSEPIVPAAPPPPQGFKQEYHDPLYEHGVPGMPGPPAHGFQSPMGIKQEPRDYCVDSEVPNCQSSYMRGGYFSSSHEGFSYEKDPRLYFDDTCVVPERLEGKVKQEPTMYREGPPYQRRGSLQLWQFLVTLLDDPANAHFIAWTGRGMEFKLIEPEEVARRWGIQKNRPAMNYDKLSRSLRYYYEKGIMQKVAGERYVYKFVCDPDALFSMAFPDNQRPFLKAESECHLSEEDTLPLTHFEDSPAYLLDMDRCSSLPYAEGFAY
sequence,measurement,setting,value
CATAAT,binding signal,[1],"1.01 fold enrichment (6-mer frequency, TF over GST control)"
same,binding signal,[2],"1.1 fold enrichment (6-mer frequency, TF over GST control)"
same,binding signal,[3],"1.02 fold enrichment (6-mer frequency, TF over GST control)"
same,binding signal,[4],"1.13 fold enrichment (6-mer frequency, TF over GST control)"
same,binding signal,[5],"1 fold enrichment (6-mer frequency, TF over GST control)"
same,binding signal,[6],"1.04 fold enrichment (6-mer frequency, TF over GST control)"
same,binding signal,[7],"1.01 fold enrichment (6-mer frequency, TF over GST control)"
same,binding signal,[8],"1.09 fold enrichment (6-mer frequency, TF over GST control)"
same,binding signal,[9],"1.01 fold enrichment (6-mer frequency, TF over GST control)"
same,binding signal,[10],"1.03 fold enrichment (6-mer frequency, TF over GST control)"
same,binding signal,[11],"1.01 fold enrichment (6-mer frequency, TF over GST control)"
same,binding signal,[12],"1.05 fold enrichment (6-mer frequency, TF over GST control)"
same,binding signal,[13],"1.02 fold enrichment (6-mer frequency, TF over GST control)"
same,binding signal,[14],"1.01 fold enrichment (6-mer frequency, TF over GST control)"
same,binding signal,[15],"1 fold enrichment (6-mer frequency, TF over GST control)"
same,binding signal,[16],"1.02 fold enrichment (6-mer frequency, TF over GST control)"
same,binding signal,[17],"1.07 fold enrichment (6-mer frequency, TF over GST control)"
